Hits are enriched below; roughly 7.2% of the tested compounds scored in any of these assays.
MARV entry inh: qHTS for inhibitors of binding or entry into cells for Marburg Virus; actives 1.8% (n = 300,000); Potency, µM (titrated, usually from 37.8 µM), without a hit: top-dose activity change, negative = inhibition, hits mostly inhibitors; Marburg virus pseudotyped entry inhibition, cell reporter; calls by dose curve; tested in HEK293 cells
HCV inhibitor: qHTS Assay for Inhibitors of Hepatitis C Virus (HCV). actives 3.4% (n = 340,000). Huh7.5.1 HCVcc-Cre infection, luciferase reporter, 44 h. Potency, µM (highest dose often 41.8 µM), for the others: at the top dose activity change, negative = inhibition, actives largely listed as inhibitors. AID 651820, 2012
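HCVcc-Cre virus at an moi near 0.5 was added right after compound to cells cultured 4 h from seeding (1,000 cells/well). Luciferase activity was determined 44 h later, 15 min after substrate addition at RT.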
RE007 growth inh: qHTS Assay for Inhibitors of the HIV-1 protein Vpr. S. pombe RE007 Vpr strain, BacTiter-Glo ATP luminescence, 24 h. Potency, µM (titrated, usually from 92.2 µM), for the others: at the top dose activity change, negative = less growth, usual class: inhibitors. actives 0.21% (n = 360,000). AID 651644, 2012; active = well fitted falling curve with a large enough effect; inconclusive = small, poorly fitted or top-dose-only effect; inactive = no such curve, though single readings can be large or run the other way; note: nearly all actives have a fitted effect of over 50% in size
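Fission yeast strain RE007, carrying one chromosomally integrated HIV-1 vpr copy, was seeded at OD 0.01 in PMG+AL medium with 23 nL pinned compound. After 24 h at 30 °C and 99% humidity, viability was read by BacTiter-Glo luminescence.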
Sm TGR block: qHTS Assay for the Inhibitors of Schistosoma Mansoni Peroxiredoxins; purified TGR, DTNB reduction, TNB absorbance 405 nm; Potency, µM (highest dose often 114 µM), for inactives: top-dose activity change, negative = inhibition, actives largely listed as inhibitors; actives 3% (n = 360,000); AID 485364, 2010; note: nearly all actives have a fitted effect of over 60% in size
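TGR 20 nM + NADPH 100 uM (dispensed conc.), cpd preinc 15 min RT; start with NADPH (500 uM addition) then DTNB (15 mM addition). Kinetic TNB absorbance, 405 nm filter. Four-parameter Hill fit across titration.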
Lassa entry inh: qHTS for Inhibitors of binding or entry into cells for Lassa Virus; Lassa virus pseudotype entry inhibition, cell reporter; Potency, µM (series often up to 37.9 µM), for inactives: at the top dose activity change, negative = inhibition, actives largely listed as inhibitors; actives 1.2% (n = 300,000); calls by dose curve; tested in HEK293 cells; note: nearly all actives have a fitted effect of over 50% in size
FMDV antiviral: High Throughput Screening for Foot and Mouth Disease Virus Antivirals; FMDV antiviral cell-based qHTS; Potency, µM (highest dose often 57.9 µM), for inactives: top-dose activity change, negative = inhibition, actives largely listed as inhibitors; actives 1.2% (n = 410,000); AID 1159524, 2015; calls by dose curve; tested in HEK293T cells; note: read-out not given here; nearly all actives have a fitted effect of over 45% in size
The depositor's hits bear a star; [ ] = remark or other dose. Unless noted, calls come from the whole dose curve; as a rule, active = well fitted curve in the direction sought with a large enough effect; inconclusive = small, poorly fitted or top-dose-only effect, or another doubt; inactive = no such curve, though single readings can be large; an effect the other way counts as inactive or inconclusive. % is set by controls: 0 for no effect and ±100 for the full control effect; potency is the fitted concentration of half-maximal effect.

Results for COc1ccccc1NC(=O)CSc1nc2ccccc2c(=O)n1C ?
HCV inhibitor: -5%; RE007 growth inh: 3%; Sm TGR block: 0%; FMDV antiviral: 14µM*

Results for O=C(COC(=O)c1nc(Cl)ccc1Cl)c1ccc[nH]1 ?
MARV entry inh: -2%[46.1 µM]; HCV inhibitor: -1%; RE007 growth inh: 1%; Sm TGR block: 5%; Lassa entry inh: -8%; FMDV antiviral: -8%

How did Cn1c(CS(=O)Cc2c(Cl)cccc2Cl)nnc1SCc1ccc(Cl)cc1 (configuration not stated) do in these assays?
MARV entry inh: -16%; HCV inhibitor: -18%; RE007 growth inh: -7%; Sm TGR block: -7%; Lassa entry inh: 6%; FMDV antiviral: -3%

What do the screens show for `COc1ccccc1NC(=O)C1CCCN(c2ncnc3onc(-c4ccc(F)cc4)c23)C1` (configuration not stated)?
Sm TGR block: 6%; Lassa entry inh: -1%[46.1 µM]; FMDV antiviral: 0%

What do the screens show for `CC(=O)N1CCc2c(sc3c2c(=O)n(-c2ccc(C)cc2)c(=O)n3CC(=O)Nc2ccccc2)C1`?
MARV entry inh: inconclusive; Sm TGR block: 2%; FMDV antiviral: 30%

What do the screens show for `COc1ccc(C(=O)C(CN2CCCC2)c2ccccc2)cc1` (configuration not stated)?
MARV entry inh: inconclusive; HCV inhibitor: inconclusive; RE007 growth inh: inconclusive; Sm TGR block: -5%; Lassa entry inh: inconclusive; FMDV antiviral: 16µM*

Results for Nc1nc(N)nc(-c2ccc(Oc3ccccc3)cc2)n1 ?
MARV entry inh: -3%; HCV inhibitor: 7%; RE007 growth inh: 3%; Sm TGR block: 5%; Lassa entry inh: 3%

Results for Cc1onc(-c2ccccc2)c1C(=O)NC(=S)Nc1sc2c(c1C#N)CCCC2 ?
MARV entry inh: -2%; HCV inhibitor: 1%; RE007 growth inh: -4%; Sm TGR block: inconclusive; Lassa entry inh: 5%; FMDV antiviral: -21%

How did O=C(O)COc1ccc2c(c1)O/C(=C\c1ccco1)C2=O do in these assays?
HCV inhibitor: 20%; RE007 growth inh: 15%; Sm TGR block: 22µM*; FMDV antiviral: -3%

Results for O=C(Nc1ccc(Oc2ccc(Cl)cc2)c(Cl)c1)c1cc(I)cc(I)c1O ?
HCV inhibitor: 32µM*; RE007 growth inh: 10%; Sm TGR block: -2%; FMDV antiviral: inconclusive

What do the screens show for `Cc1cccn2c(=O)c3cc(C(=O)NC(C)C)n(C)c3nc12`?
Sm TGR block: 1%; Lassa entry inh: -3%[46.1 µM]; FMDV antiviral: 4%

How did CCN1CCN(c2oc(-c3ccc(COc4ccc(OC)cc4)o3)nc2C#N)CC1 do in these assays?
MARV entry inh: -6%[46.1 µM]; Sm TGR block: 8%; Lassa entry inh: -17%[46.1 µM]; FMDV antiviral: -20%

How did O=C(COc1ccc2c(-c3ccccc3)cc(=O)oc2c1)NCc1ccccn1 do in these assays?
HCV inhibitor: 12%; RE007 growth inh: -7%; Sm TGR block: -9%; FMDV antiviral: -17%

How did Fc1ccc(NC(=S)Nc2cccnc2)c(F)c1F do in these assays?
MARV entry inh: -2%[46.1 µM]; HCV inhibitor: 3%; RE007 growth inh: 10%; Sm TGR block: 14µM*; Lassa entry inh: 16%; FMDV antiviral: 0%

What do the screens show for `CCc1nc(Nc2ccc(OC)c(OC)c2)c2nnn(Cc3ccccc3Cl)c2n1`?
MARV entry inh: inconclusive; HCV inhibitor: inconclusive; RE007 growth inh: -6%; Sm TGR block: -14%; Lassa entry inh: inconclusive; FMDV antiviral: 25µM*

Results for CCOc1ccc(CNC(=O)CCCn2c(=O)c3cccn3c3cccnc32)cc1 ?
Sm TGR block: -8%; Lassa entry inh: 4%[46.1 µM]; FMDV antiviral: -10%

What do the screens show for `CCN(CC(=O)Nc1cccc(S(=O)(=O)N(C)c2ccccc2)c1)Cc1cccs1`?
MARV entry inh: inconclusive; HCV inhibitor: 35µM*; RE007 growth inh: -7%; Sm TGR block: 0%; Lassa entry inh: inconclusive; FMDV antiviral: -29%

What do the screens show for `CS(=O)(=O)N1CCc2cc(-c3csc(NC(=O)Cc4ccccc4)n3)ccc21`?
MARV entry inh: 7.3µM*; HCV inhibitor: inconclusive; RE007 growth inh: -4%; Sm TGR block: 6%; Lassa entry inh: inconclusive

Results for COc1cc(OC)cc(C(=O)Nc2ccc(-c3nc4cc(C(C)C)ccc4o3)cc2)c1 ?
Sm TGR block: 6%; Lassa entry inh: -13%[46.1 µM]; FMDV antiviral: -7%

What do the screens show for `COc1ccccc1-c1c(C)nn2c(-c3ccccc3)cc(C)nc12`?
MARV entry inh: inconclusive; HCV inhibitor: 5µM*; RE007 growth inh: 3%; Sm TGR block: 1%; Lassa entry inh: inconclusive; FMDV antiviral: inconclusive

Results for Cc1cccc(NC(=O)Cn2nnc(C(=O)NCc3cccs3)c2N)c1 ?
MARV entry inh: 5%[46.1 µM]; Sm TGR block: -4%; Lassa entry inh: -27%[46.1 µM]; FMDV antiviral: 1%

What do the screens show for `Cc1onc(-c2ccc(Cl)cc2)c1-c1ccnn1S(=O)(=O)c1cccc(C(F)(F)F)c1`?
MARV entry inh: 10µM*; HCV inhibitor: inconclusive; RE007 growth inh: -10%; Sm TGR block: 1%; Lassa entry inh: -27%; FMDV antiviral: -17%

What do the screens show for `OCCN=C1CCCc2c1[nH]c1ccc(Br)cc21`?
MARV entry inh: 1%; HCV inhibitor: 5.6µM*; RE007 growth inh: -26%; Sm TGR block: -3%; Lassa entry inh: -8%; FMDV antiviral: -18%

What do the screens show for `Cc1ccc(Cl)cc1N1CCN(C(=O)c2cnn(C)c2C2CCN(C(=O)OC(C)(C)C)CC2)CC1`?
Sm TGR block: -3%; Lassa entry inh: -22%[46.1 µM]; FMDV antiviral: inconclusive

How did Cc1cc(Nc2cccc([N+](=O)[O-])c2)n2c(nc3ccccc32)c1C#N do in these assays?
MARV entry inh: 3.2µM*; HCV inhibitor: 6.3µM*; RE007 growth inh: -12%; Sm TGR block: 8%; Lassa entry inh: 6.3µM*; FMDV antiviral: inconclusive

How did O=C(OCc1cc(=O)n2nc(-c3cccs3)sc2n1)c1cccc(F)c1 do in these assays?
Sm TGR block: 6%; Lassa entry inh: -8%[46.1 µM]; FMDV antiviral: 0%

Results for CCOC(=O)C1=C(C)OC(N)=C(C#N)C1c1ccc(OC)c(CSc2ccccn2)c1 (configuration not stated) ?
MARV entry inh: -5%; HCV inhibitor: -1%; RE007 growth inh: -4%; Sm TGR block: 25µM*; FMDV antiviral: -17%
